CYP2C19 activ: cytochrome P450 2C19 (human) activation; P33261; recombinant CYP2C19, luciferin-H EGE luminescence; hits give high values; 0 = fully inhibited enzyme, 1 = untreated enzyme; activation factor at 5 µM; 96,000 tested, under 10 active;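 active = activation factor of at least 2 at 5 µM in the primary screen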
CYP2C19 inhib: human CYP2C19 inhibition. P33261. actives 21% (n = 96,000). inhibition, % at 5 µM. CYP2C19 Supersomes, luciferin-H EGE luminescence, 30 min;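 active = CYP2C19 inhibition above a set limit at 5 µM in the primary screen, cut at about 50% in these data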
CYP2C9 inh: inhibitors of human CYP2C9 | AID 777 | actives 20% (n = 96,000) | CYP2C9 Supersomes, luciferin-H conversion, luminescence | inhibition, % at 5 µM;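 active = blocking of liver enzyme CYP2C9 beyond about 50% at 5 µM, limit read from the data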
Target sequence (P11712 whole entry, looked up): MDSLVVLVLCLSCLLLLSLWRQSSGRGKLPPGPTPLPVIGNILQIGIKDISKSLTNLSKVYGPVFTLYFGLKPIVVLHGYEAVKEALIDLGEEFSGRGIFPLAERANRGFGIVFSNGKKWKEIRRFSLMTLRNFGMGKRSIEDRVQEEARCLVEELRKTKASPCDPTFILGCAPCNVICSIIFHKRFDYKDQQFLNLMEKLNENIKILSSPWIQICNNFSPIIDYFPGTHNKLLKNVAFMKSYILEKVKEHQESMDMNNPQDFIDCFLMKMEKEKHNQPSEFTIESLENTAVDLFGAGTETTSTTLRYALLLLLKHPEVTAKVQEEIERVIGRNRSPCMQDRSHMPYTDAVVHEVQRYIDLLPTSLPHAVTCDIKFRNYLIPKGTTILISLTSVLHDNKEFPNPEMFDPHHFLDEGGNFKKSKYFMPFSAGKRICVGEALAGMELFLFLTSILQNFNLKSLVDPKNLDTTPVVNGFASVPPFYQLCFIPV
sEH activator: activators of human soluble epoxide hydrolase | P34913 | actives 0.04% (n = 91,000) | purified human sEH enzymatic activity, activator screen | activation, % at 2 µM; in the data active = activation above about 37%
sEH inh: soluble epoxide hydrolase (human) inhibition. P34913. AID 707. recombinant human sEH enzymatic activity assay. inhibition, % at 2 µM. actives 0.34% (n = 91,000); in the data active = inhibition above about 80%
CYP2C9 act: CYP2C9 (human) activation. recombinant CYP2C9, luciferin-H conversion, luminescence; hits give high values; factor 1 = untreated enzyme, 0 = blocked. activation factor at 5 µM. actives 1.4% (n = 96,000);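 active = activation factor of 2 or more for CYP2C9 at a 5 µM dose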
Each line names hits and unclear results; the compound was inactive in the other large screens. Hits are enriched below; roughly 27% of the tested compounds scored in any of these assays.

COc1cccc(NC(=O)C(=O)N/N=C/c2cc(C)n(-c3ccc(Cl)c(Cl)c3)c2C)c1	CYP2C19 inhib 57
COc1ccc(-c2nnc(SCc3cc(C)ccc3C)n2N)cc1	CYP2C19 inhib 62
Clc1ccc(-n2nnnc2-c2ccccc2)cc1Cl	CYP2C19 inhib 95 (no result: sEH activator, sEH inh)
Cc1ccc(NC(=O)CN2C(=O)COc3ccc(C)cc32)nc1	none (no result: sEH activator, sEH inh)
O=S(=O)(c1ccccc1C(F)(F)F)N1CCC(n2cnc3ccccc32)CC1	CYP2C19 inhib 88, CYP2C9 inh 71
CCOc1cc(N2CCOCC2)c(OCC)cc1NC(=O)c1nc2nc(C)cc(C)n2n1	none (no result: sEH activator, sEH inh)
CCCCc1nn(-c2cc(Cl)ccc2OC)c2c1C(=O)CCC2	CYP2C19 inhib 96.6, CYP2C9 inh 91.5 (no result: sEH activator, sEH inh)
Cc1ccc(C)c(CN2C(=O)C3(OCCCO3)c3ccccc32)c1	CYP2C19 inhib 52, CYP2C9 inh 72
COC(=O)C1=C(C)NC2=C(C(=O)CCC2)C1c1coc2ccccc2c1=O (stereo unspecified)	none (no result: sEH activator, sEH inh)
COCCN(C(=O)C(C)C)c1nnc(-c2cccc(C)c2)s1	CYP2C9 inh 61
O=S(=O)(N1CCCCCC1)N1CCN(S(=O)(=O)N2CCOCC2)CC1	none
CCCC(=O)Nc1ccc2nc(SCC(=O)Nc3ccc(N4CCOCC4)c(Cl)c3)sc2c1	CYP2C9 inh 69
Cc1ccc(-n2nc(C)cc2NC(=O)c2ccc(C)s2)cc1	CYP2C19 inhib 76.3
Cc1cc(C)nc(NS(=O)(=O)c2ccc(NC(=O)CCCN3C(=O)c4ccccc4C3=O)cc2)n1	none (no result: sEH activator, sEH inh)
O=C(NCCc1ccccc1)c1nc2c(nnn2Cc2ccccc2Cl)c(=O)[nH]1	none (no result: CYP2C19 activ, CYP2C19 inhib, CYP2C9 inh, CYP2C9 act)
Cc1ccccc1C(=O)Nc1nc2n(n1)C(c1ccccc1)CC(=O)N2 (stereo unspecified)	none
CN(c1ccc(C(=O)N2CCOCC2)cc1[N+](=O)[O-])C1CCCCC1	none
CC(C)(C)NC(=O)CSC(=Nc1cccc(F)c1)NC#N	none (no result: sEH activator, sEH inh)
O=C(c1ccc(Cl)cc1)c1cc(-c2ccccn2)c(N2CCOCC2)s1	none
O=C(Cn1cc(C(=O)c2ccco2)c2ccccc21)NCc1ccco1	none
N#CCSc1nc2ccccc2c(=O)n1CCC(=O)NC1CCCCC1	CYP2C19 inhib 96.6
CC(=O)OC1COC(n2ccc3ccccc32)C(OC(C)=O)C1OC(C)=O (stereo unspecified)	CYP2C19 inhib 67
Cn1c(=O)c2c(nc(NCc3ccc4c(c3)OCO4)n2Cc2ccccc2)n(C)c1=O	CYP2C19 inhib 56, CYP2C9 inh 65
O=C(CC(C(=O)N1CCc2ccccc21)n1ccnc1)N1CCc2ccccc2C1 (stereo unspecified)	CYP2C19 inhib 73
CCOC(=O)c1nn(-c2ccccc2C)c2nc(-c3ccc(Cl)cc3)c(C#N)c(=O)n12	none
Cc1c(NC(=O)c2cc3nc(-c4ccc(Br)cc4)cc(C(F)(F)F)n3n2)c(=O)n(-c2ccccc2)n1C	none (no result: CYP2C19 activ, CYP2C19 inhib, CYP2C9 inh, CYP2C9 act)
COc1ccc(F)cc1S(=O)(=O)N1CCN(Cc2ccc3c(c2)OCO3)CC1	CYP2C19 inhib 55.7
CCN1CCc2nc(SCC(=O)Nc3ccc(OC)cc3)c(C#N)cc2C1	CYP2C9 inh 72.9 (no result: sEH activator, sEH inh)
O=S(=O)(Nc1nc2ccc(S(=O)(=O)N3CCCCC3)cc2s1)c1ccccc1	CYP2C9 inh 99
O=C(Oc1nsnc1N1CCOCC1)N(c1ccccc1)c1ccccc1	none (no result: sEH activator, sEH inh)
Cc1cc(C(=O)CSc2ccc(F)cc2)cc(C)c1OC(=S)N(C)C	CYP2C19 inhib 93.5, CYP2C9 inh 81.2
CCN(CC)CCCN1C(=O)c2oc3ccccc3c(=O)c2C1c1cccc(OC)c1OC (stereo unspecified)	none
COc1cc(C2=NOC(C(=O)N3CCCc4ccccc43)C2)cc(OC)c1OC (stereo unspecified)	none
COC(=O)CN1C(=O)C(O)(CC(=O)c2ccc(C)cc2)c2cc(Br)ccc21 (stereo unspecified)	none (no result: sEH activator, sEH inh)
CCOC(=O)c1c(-c2ccc(OC)cc2)csc1NC(=O)CCN1C(=O)c2ccccc2C1=O	CYP2C19 inhib 55.0, CYP2C9 inh 78.1
CCOc1ccc2[nH]c(=O)c(CN(Cc3cccs3)Cc3nnnn3C(C)(C)C)cc2c1	none
COc1ccc(OC)c(N(CC(=O)Nc2cccnc2)S(=O)(=O)c2ccc(OC)c(OC)c2)c1	CYP2C19 inhib 88, CYP2C9 inh 90
Cc1cc(=O)n2nc(N3CCCC(C(=O)N4CCOCC4)C3)sc2n1 (stereo unspecified)	none (no result: sEH activator, sEH inh)
Cc1cccc(-n2c(C)cc(/C=N/NC(=O)c3cccc([N+](=O)[O-])c3C)c2C)c1	none
Cc1cc(=O)oc2cc(OCC(=O)NCc3ccccn3)ccc12	none
COc1ccccc1N1CCN(C(c2ccc(F)cc2)c2nnnn2C(C)C)CC1 (stereo unspecified)	CYP2C19 inhib 52 (no result: sEH activator, sEH inh)

Source: PubChem BioAssay (several laboratories)
